# Rows were chosen to be rich in hits. Some 21% of all compounds tested hit in one or more screens of this group.
# HCV inhibitor: HCV inhibition | Huh7.5.1 HCVcc-Cre infection, luciferase reporter, 44 h | Potency, µM (highest dose often 41.8 µM), for inactives: at the top dose activity change, negative = inhibition, usual class: inhibitors | 340,000 compounds, 3.4% hits; note: potency is the fitted concentration of half-maximal effect; % is set by controls: 0 for no effect and ±100 for the full control effect
#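 HCVcc-Cre virus at an moi near 0.5 was added right after compound to cells cultured 4 h from seeding (1,000 cells/well). Luciferase activity was determined 44 h later, 15 min after substrate addition at RT.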
# CHX counter: counter-screen for Shiga toxin inhibitors: cycloheximide protein synthesis inhibition; cell reporter, cycloheximide protein synthesis inhibition counterscreen; max response, %; 300,000 compounds, 12% hits; AID 2314; in the data active = max response mostly above about 13%, no sharp cut-off; inactive = mostly below about 14%; note: read at 38.3 µM for the half of the compounds with a filed dose; 0% is about no effect
# Pf growth 48h: P. falciparum growth inhibition at 48 hours (one generation); P. falciparum luciferase growth in erythrocytes, 48 h; Potency, µM (top dose mostly 28.7 µM), without a hit: at the highest dose activity change, negative = inhibition, actives largely listed as inhibitors; 310,000 compounds, 5.9% hits; note: potency is the fitted concentration of half-maximal effect; % is set by controls: 0 for no effect and ±100 for the full control effect
#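 Luciferase-expressing P. falciparum in infected erythrocytes (2% hematocrit, 0.1% parasitemia final) in RPMI 1640/0.5% Albumax were exposed to compound for 48 hours at 37 C, 5% CO2; growth read as luminescence.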
# Shiga toxin inh: blocks Shiga toxin action in Vero cells. 290,000 compounds, 9.2% hits. inhibition, % at 38.7 µM. Vero cells, Shiga toxin protein synthesis inhibition reporter. AID 2315; in the data active = inhibition mostly above about 28%, no sharp cut-off; inactive = mostly below about 43%; note: 0% is about no effect
# Pf growth 96h: P. falciparum growth inhibition at 96 hour, primary screen for plastid delayed-death inhibitors; P. falciparum luciferase reporter growth, 96 h; Potency, µM (series often up to 28.7 µM), for inactives: at the top dose activity change, negative = inhibition, hits mostly inhibitors; 320,000 compounds, 6.9% hits; note: potency is the fitted concentration of half-maximal effect; % is set by controls: 0 for no effect and ±100 for the full control effect
#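 Cell-based qHTS: luciferase-tagged P. falciparum in erythrocytes (2% hematocrit, 0.05% parasitemia final) incubated with compounds for 96 hours, 37 C, 5% CO2; luciferase detection reagent then added and luminescence measured.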
# AMA1 RON2 block: AMA1-RON2 (P. falciparum) interaction inhibition | AlphaScreen AMA1-biotinylated RON2 peptide binding | Potency, µM (highest dose often 58.2 µM), for inactives: at the highest dose activity change, negative = inhibition, hits mostly inhibitors | 360,000 compounds, 0.2% hits | AID 720542;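 note: potency is the fitted concentration of half-maximal effect; 0% = vehicle wells and -100% = peptide control; nearly all actives have a fitted effect of over 45% in size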
#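 AMA1 (3D7) with his tag at 25 nM final met compounds first, then biotinylated RON2 peptide at 25 nM; detection used donor plus acceptor beads, 10 µg/mL apiece, read by AlphaScreen after 30 min at room temperature.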
# * hit, by the source's call; i = inactive; ? = inconclusive; . = not tested or not shown; [ ] = another dose, or the depositor's remark. Unless noted, calls come from the whole dose curve; as a rule, active = well fitted curve in the direction sought with a large enough effect; inconclusive = small, poorly fitted or top-dose-only effect, or another doubt; inactive = no such curve, though single readings can be large; an effect the other way counts as inactive or inconclusive.
SMILES,HCV inhibitor,CHX counter,Pf growth 48h,Shiga toxin inh,Pf growth 96h,AMA1 RON2 block
CC(C)[C@H](NC(=O)c1ccco1)C(=O)OCC(=O)c1ccc2c(c1)NC(=O)CO2,4%,1,-1%,-1,28%,-7%
CC1CN(C(=O)CCC(=O)NCc2ccccc2Cl)c2ccccc2S1 (stereo not drawn),-18%,-2,-9%,12,8.3µM*,21%
COc1ccc(CCN(C)Cc2c(O)ccc3ccccc23)cc1OC,7%,30,-14%,26,17%,-5%
O=C(CN1C(=O)/C(=C/c2ccccc2F)Sc2ccccc21)NCC1CCCO1 (stereo not drawn),?,2,-3%,10,-4%,5%
Cc1cccc(CCNc2nc3ccc(C)cc3n3cnnc23)c1,-14%,30*,161%,74*,?,-8%
C/C(=N\NC(=O)c1cccc(N/N=C(\C)c2ccc([N+](=O)[O-])cc2)c1)c1ccc([N+](=O)[O-])cc1,-27%,17*,1.7µM*,39*,4.1µM*,23%
Cn1cnnc1SCC(=O)c1cc2ccccc2o1,3%,10,2%,12,11%,6%
O=C(NC(=S)Nc1ccc(-c2ccccc2)cc1)c1ccccc1,-6%,.,.,.,.,28%
CCOC(=O)c1cccc(NC(=O)Nc2cc(OC)ccc2OC)c1,16µM*,-1,16%,17,.,-18%
O=C(NCC1CCCO1)c1ccc2c3n(nc2c1)-c1ccccc1CO3 (stereo not drawn),?,52*,199%,54*,3%,-5%
Cc1cc(C(=O)CN2C(=O)NC3(CCCC3)C2=O)c(C)n1-c1ccc2c(c1)OCO2,10%,1,11%,-3,?,8%
Cc1cc(N2O[C@]34C=C[C@]25C[C@@H](O)CC[C@]5(C)C3CC[C@]2(C)[C@@H]([C@H](C)/C=C/[C@H](C)C(C)C)CC[C@H]24)no1 (stereo partly drawn),?,.,.,.,.,-1%
COC(=O)c1ccc2[nH]ccc2c1,-14%,1,-17%,14,?,-4%
CCCc1ccc(-c2cc(NC(=O)CSc3nnc(N)s3)n(-c3ccccc3)n2)cc1,?,43*,23%,99*,39%,15%
CCOC(=O)c1cc(C#N)c(N2CCN(C(=O)c3ccccc3)CC2)nc1C(F)(F)F,-12%,-2,?,-15,10µM*,0%
COc1ccc(NC(=O)CSc2ccc(C)cc2)cc1,-5%,33*,227%,81*,-22%,-11%
CCc1cccc(NC(=O)c2cccc(S(=O)(=O)N3CCN(C)CC3)c2)c1,-19%,-6,10%,-15,-6%,-3%
COc1ccc(NC(=O)Nc2ccc3c(c2)CCC3)cc1,12%,27*,32%,36*,57%,0%
CCCCCCCSc1ncnc2[nH]ncc12,-2%,.,.,.,.,60%
CC(OC(=O)CCc1nc2ccccc2c(=O)[nH]1)C(=O)Nc1cccc(C(F)(F)F)c1 (stereo not drawn),4%,.,.,.,.,3%
O=c1[nH][nH]c2c1C(c1ccc(Cl)c(Cl)c1)OC(CCc1ccccc1)C2 (stereo not drawn),.,.,.,.,.,94%
COc1cc(OC)cc(-c2nc(-c3ccccc3)no2)c1,-9%,17*,148%,55,.,12%
Cc1ccc(OCC(=O)Nc2ccc3oc(=O)ccc3c2)cc1,-4%,-1,9%,2,11%,-27%
CCCCCc1c(O)nc(SCCN2CCOCC2)[nH]c1=O,9%,4,22%,-19,6%,2%
CCCCOc1ccc(C(=O)NCC(=O)NCCOc2ccccc2OC)cc1,13µM*,.,-8%,.,-3%,-5%
SMILES,HCV inhibitor,CHX counter,Pf growth 48h,Shiga toxin inh,Pf growth 96h,AMA1 RON2 block
O=c1cc2c(=O)oc3cc(O)c(O)oc3c2c(O)c1O,11%,-3,5.2µM*,-6,8.3µM*,10µM*
Cc1ccc(S(=O)(=O)N2[C@H](CC(=O)c3cccs3)OC[C@@H]2C)cc1,.,.,.,.,.,1%
Cc1cccc(N2C(=O)/C(=C/c3cccnc3)SC2=S)c1,-2%,-4,0%,-4,20%,32%
O=C1c2ccccc2C(=O)N1CCCCSc1nc2ccccc2c(=O)n1CCCN1CCOCC1,-19%,-1,?,1,?,-16%
CCc1nc(SCC(=O)NNC(=O)c2ccc(OC)cc2)c2ccccc2n1,2%,0,-17%,-16,?,78%
Cc1ccc(C(=O)N/C(=C\c2cn(C)c3ccccc23)C(=O)NCCN2CCOCC2)cc1,-4%,1,?,19,?,-1%
CCOc1ccccc1NC(=O)NC(C)c1ccncc1 (stereo not drawn),-19%,-3,1%,-4,70%,-4%
CN(C)c1ccc(/C=N/NC(=O)COc2ccccc2)cc1,-1%,38*,376%,44*,34%,-3%
CC(C)c1nnc(NC(=O)c2ccc3ccccc3c2)s1,2%,51*,263%,108*,167%,-3%
COc1ccc(C2=NOC(C(=O)NCC(C)C)C2)cc1 (stereo not drawn),14%,45*,73%,61*,.,3%
NCCCC[C@H]1CNC(=S)N1CCc1cccc(F)c1,?,-1,69%,-2,73%,9%
O=C(COc1ccccc1)N1CCN(S(=O)(=O)c2cccs2)CC1,20%,3,-19%,-2,.,2%
Cc1ccc(C(=O)N=c2sccn2C)cc1C,-2%,-2,10%,-16,-8%,5%
